Reference: PubChem BioAssay
Active and inactive are the calls of the source. Unless noted, how the calls were made is not given here.

What was measured:
[1] = Wnt pathway potentiators raising nuclear beta-catenin – imaging, WNT3A-conditioned medium, mouse C2C12, NPC library, primary screen (AID 1117326; in the data active means nuclear beta-catenin stimulation mostly above about 4.2%, no sharp cut-off; inactive means mostly below about 10%); settings: stronger effect = higher value
[2] = stimulators of insulin release from INS-1E, primary screen, cell-based, 5 mM glucose, NPC library (AID 1117329;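 active means compound raises insulin release from rat beta cells at 5 mM glucose, no numeric limit stated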); settings: rat INS-1E insulin secretion, at 10 µM, stronger effect = higher value
[3] = growth inhibition of GSK3B-pretreated HCT116 cells – cell-based, CellTiter-Glo, 0.2 to 20 µM (AID 1117336;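 active means compounds lowering colon cancer cell viability after pretreatment blocking the GSK3B kinase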); settings: HCT116 viability after GSK3B inhibitor, at 20 µM, stronger effect = higher value
[4] = inhibition of endothelial tube formation, primary screen, imaging, VEGF stimulated, CD31 staining, tube area, NPC library (AID 1117340;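 active means compound that reduces growth-factor-driven endothelial tube area in a mixed cell culture, no cutoff stated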); settings: VEGF-stimulated ADSC/ECFC co-culture, at 10 µM, stronger effect = higher value
[5] = GLP1 release stimulators, primary, NCI-H716, NPC library (AID 1117341;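 active means compound raises GLP1 secretion from the human gut endocrine cells, with no numeric limit stated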); settings: NCI-H716 cells, at 10 µM, stronger effect = higher value
[6] = HCT116 colon cancer cell growth inhibition, primary screen, CellTiter-Glo luminescence, NPC library (AID 1117342;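 active means compounds that lower survival of HCT116 colon cancer cells in the luminescence readout, no numeric limit stated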); settings: at 20 µM (top of the series)
[7] = reduced SW480 viability measured with CellTiter-Glo, NPC library, primary (AID 1117343;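 active means compounds that lower viability of the colon cancer cells in the luminescence readout, with no numeric limit stated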); settings: CellTiter-Glo luminescence; at 20 µM (top of the series)
[8] = NPC library primary testing for decreased DLD-1 cell viability via CellTiter-Glo (AID 1117346;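 active means compounds that lower survival of DLD-1 colon cancer cells in the luminescence readout, no cutoff given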); settings: DLD-1 viability, CellTiter-Glo luminescence; at 20 µM (top of the series)
[9] = liver-stage malaria parasite load reduction – cell-based, known kinase inhibitor set, luminescence, hepatoma host viability (AID 624392); settings: Plasmodium liver stage in hepatoma cells, luciferase luminescence, concentration not given here; liver cell % of control: measured here: host liver cell viability; parasite % of control: stronger effect = lower value;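 further: infected cells incubated roughly two days before readout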
[10] = altered dexamethasone sensitivity, NF-kB reporter, cell-based, luciferase, IL-1B stimulus (AID 624486); settings: IL-1B + dexamethasone, luminescence; percent of negative control (+Dex): actives lie on both sides, concentration not given here; z-score: measured here: IL-1B alone, no Dex;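 on percent of negative control (+Dex): 100% = mean signal of vehicle control wells on the plate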
[11] = C. elegans survival during P. aeruginosa infection – whole organism (AID 651566);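 further: tested at 14 µM; sign flipped so higher z means a lower ratio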; settings: C. elegans killed by P. aeruginosa, survival ratio
[12] = pro-inflammatory signaling induction in mouse macrophages – cell-based, murine, luminescence (AID 652131); settings: murine macrophage pro-inflammatory reporter, stronger effect = higher value
[13] = inducers of IRF3 signaling, differentiated THP-1 – cell-based, PMA-stimulated THP-1, luminescence (AID 1053176); settings: PMA-differentiated THP-1, IRF3 reporter luminescence; stronger effect = higher value
[14] = MELAS cybrid and Rieske KO viability enhancers – cell-based, MELAS cybrids, Rieske KO mouse fibroblasts, CellTiter-Glo, primary screen (AID 1508586;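 active means mean z-score across replicates of 1.96 or higher in either the MELAS or the Rieske mutant cell line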;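 further: z relative to plate mean and SD of compound and empty wells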); settings: low glucose
[15] = MELAS cybrid survival, CellTiter-Glo 48 h, stronger effect = higher value
[16] = Rieske KO mouse fibroblast survival, CellTiter-Glo 72 h

O=C1CC2(CCCC2)CC(=O)N1
-1.2%: nuclear beta-catenin stimulation ([1]; stimulation, at 2 µM)
inactive: nuclear beta-catenin stimulation ([1]; at 10 µM) -0.8% | insulin secretion stimulation [2] 0.4% | viability decrease [3] -4% | tube area decrease [4] -10.3% | GLP1 secretion stimulation [5] -1.6% | inhibition of viability [6] 7.1% | viability decrease (inhibition) [7] 2.5% | viability decrease (inhibition) [8] -2.4%

COc1cc(Nc2ncc(-c3ccccc3)o2)cc(OC)c1OC
-0.275: z-score [14, 16]
0.42: z-score [10]
inactive: parasite % of control [9] 18.6% | percent of negative control (+Dex) [10] 93.5% | z-score [11] 1.53 | z-score [12] -0.164 | fraction signal [13] -0.0025 | z-score [14, 15] 1.37
152%: liver cell % of control [9]

CC(C)(C)c1ccc(Oc2nccc(-c3c(-c4ccc(F)cc4)ncn3C3CCNCC3)n2)cc1
inactive: parasite % of control [9] 76.7% | percent of negative control (+Dex) [10] 106% | z-score [11] 0.215 | z-score [12] -0.618 | fraction signal [13] 0 | z-score [14, 15] -0.424
0.0471: z-score [14, 16]
81.4%: liver cell % of control [9]
0.75: z-score [10]

Cc1[nH]nc2c1N=C(c1ccccc1Cl)c1cc([N+](=O)[O-])ccc1N2
-1.15: z-score [10]
92.3%: liver cell % of control [9]
inactive: parasite % of control [9] 32.5% | percent of negative control (+Dex) [10] 104% | fraction signal [13] -0.0135

Oc1cccc(-c2c3nc(c(-c4cccc(O)c4)c4ccc([nH]4)c(-c4cccc(O)c4)c4nc(c(-c5cccc(O)c5)c5ccc2[nH]5)CC4)C=C3)c1
active: viability decrease [3] 95.2% | inhibition of viability [6] 109% | viability decrease (inhibition) [7] 141% | viability decrease (inhibition) [8] 95.7%
inactive: nuclear beta-catenin stimulation ([1]; at 10 µM) 24.3% | insulin secretion stimulation [2] -1.15% | tube area decrease [4] -79.5% | GLP1 secretion stimulation [5] 13.6%
-1.7%: nuclear beta-catenin stimulation ([1]; stimulation, at 2 µM)

Cc1ccc(NC(=O)c2ccnc(N3CCOCC3)c2)cc1-c1ccc(C(=O)NCC2CC2)cc1
inactive: parasite % of control [9] 95.1% | percent of negative control (+Dex) [10] 102% | z-score [11] 0.01 | z-score [12] -0.216 | fraction signal [13] -0.0075 | z-score [14, 15] -0.365
-0.395: z-score [14, 16]
1.12: z-score [10]
100%: liver cell % of control [9]

O=C(O)c1ccc(Oc2nccc(-c3c(-c4ccc(F)cc4)ncn3C3CCNCC3)n2)cc1
-0.04: z-score [10]
inactive: parasite % of control [9] 117% | percent of negative control (+Dex) [10] 97% | z-score [11] -0.625 | z-score [12] 0.424 | fraction signal [13] 0.0015 | z-score [14, 15] -0.0801
-0.396: z-score [14, 16]
104%: liver cell % of control [9]

COc1ccccc1C1=C(Nc2ccccc2)C(=O)NC1=O
0.775: z-score [10]
112%: liver cell % of control [9]
inactive: parasite % of control [9] 110% | percent of negative control (+Dex) [10] 102% | z-score [11] -0.36 | z-score [12] -0.103 | fraction signal [13] -0.012 | z-score [14, 15] -1.08
-0.271: z-score [14, 16]

CCCCCC(N)=O
2.1%: nuclear beta-catenin stimulation ([1]; stimulation, at 2 µM)
inactive: nuclear beta-catenin stimulation ([1]; at 10 µM) 1.3% | insulin secretion stimulation [2] -1.1% | viability decrease [3] -27.2% | tube area decrease [4] 8.8% | GLP1 secretion stimulation [5] 0.3% | inhibition of viability [6] 2.8% | viability decrease (inhibition) [7] 44.1% | viability decrease (inhibition) [8] -11.8%

Cc1nc2n(c(=O)c1CCN1CCC(C(=O)c3ccc(F)cc3)CC1)CCS2
-0.8%: nuclear beta-catenin stimulation ([1]; stimulation, at 2 µM)
active: inhibition of viability [6] 67.6%
inactive: nuclear beta-catenin stimulation ([1]; at 10 µM) 0.2% | insulin secretion stimulation [2] 0.2% | viability decrease [3] 38% | tube area decrease [4] 14.8% | GLP1 secretion stimulation [5] 5.4% | viability decrease (inhibition) [7] 29.6% | viability decrease (inhibition) [8] 33.5%

[O-][n+]1ccccc1SSc1cccc[n+]1[O-]
34%: nuclear beta-catenin stimulation ([1]; stimulation, at 2 µM)
inactive: insulin secretion stimulation [2] -0.2% | GLP1 secretion stimulation [5] 15.1% | viability decrease (inhibition) [7] -68.5% | viability decrease (inhibition) [8] 1.15%
active: nuclear beta-catenin stimulation ([1]; at 10 µM) 78.1% | viability decrease [3] 51% | tube area decrease [4] 103% | inhibition of viability [6] 51.9%

O=C(O)c1ccccc1-c1ccc(C(F)(F)F)cc1
inactive: nuclear beta-catenin stimulation ([1]; at 10 µM) 2.2% | insulin secretion stimulation [2] -0.1% | viability decrease [3] -52.5% | tube area decrease [4] 21.5% | GLP1 secretion stimulation [5] 5.5% | inhibition of viability [6] -0.77% | viability decrease (inhibition) [7] 31.1% | viability decrease (inhibition) [8] -11.8%
0.7%: nuclear beta-catenin stimulation ([1]; stimulation, at 2 µM)

Nc1ccc(S(=O)(=O)Nc2ccccc2)cc1
inactive: nuclear beta-catenin stimulation ([1]; at 10 µM) 1% | insulin secretion stimulation [2] -2.7% | viability decrease [3] -9.8% | tube area decrease [4] 10.5% | GLP1 secretion stimulation [5] 3.7% | inhibition of viability [6] -1.7% | viability decrease (inhibition) [7] 5.2% | viability decrease (inhibition) [8] 0.95%
0.9%: nuclear beta-catenin stimulation ([1]; stimulation, at 2 µM)

COc1cccc2c1C(=O)c1c(O)c3c(c(O)c1C2=O)C[C@@](O)(C(=O)CO)C[C@@H]3O[C@H]1C[C@H](N)[C@H](O[C@@H]2CCCCO2)[C@H](C)O1
inactive: insulin secretion stimulation [2] 0.2% | GLP1 secretion stimulation [5] -0.8%
79.4%: nuclear beta-catenin stimulation ([1]; stimulation, at 2 µM)
active: nuclear beta-catenin stimulation ([1]; at 10 µM) 26.6% | viability decrease [3] 78.8% | tube area decrease [4] -67.7% | inhibition of viability [6] 66.5% | viability decrease (inhibition) [7] 81% | viability decrease (inhibition) [8] 76%

O=S(=O)(O)c1ccc2nc(-c3ccccc3)[nH]c2c1
0.5%: nuclear beta-catenin stimulation ([1]; stimulation, at 2 µM)
inactive: nuclear beta-catenin stimulation ([1]; at 10 µM) 0.1% | insulin secretion stimulation [2] -0.6% | viability decrease [3] 5.35% | tube area decrease [4] -26.3% | GLP1 secretion stimulation [5] 1.9% | inhibition of viability [6] 6.9% | viability decrease (inhibition) [7] 10.6% | viability decrease (inhibition) [8] -0.25%

Cc1cc(C)c(NC(=O)CN(CC(=O)O)CC(=O)O)c(C)c1Br
0.6%: nuclear beta-catenin stimulation ([1]; stimulation, at 2 µM)
inactive: nuclear beta-catenin stimulation ([1]; at 10 µM) 1.9% | insulin secretion stimulation [2] 0.25% | viability decrease [3] 29.2% | tube area decrease [4] -4.1% | GLP1 secretion stimulation [5] -3.7% | inhibition of viability [6] 13.3% | viability decrease (inhibition) [7] 4.7% | viability decrease (inhibition) [8] -14.9%

Cc1c(Cn2ccnc2)c2ccccc2n1CCC(=O)O
active: viability decrease [3] 108% | inhibition of viability [6] 103% | viability decrease (inhibition) [7] 79.6% | viability decrease (inhibition) [8] 60.9%
2.7%: nuclear beta-catenin stimulation ([1]; stimulation, at 2 µM)
inactive: nuclear beta-catenin stimulation ([1]; at 10 µM) 0.7% | insulin secretion stimulation [2] -0.1% | tube area decrease [4] -6.9% | GLP1 secretion stimulation [5] -1.3%

O=C(O)CC(O)C(=O)O (stereo not drawn)
inactive: nuclear beta-catenin stimulation ([1]; at 10 µM) 6% | insulin secretion stimulation [2] -0.5% | viability decrease [3] -6% | tube area decrease [4] 1.8% | GLP1 secretion stimulation [5] 1.3% | inhibition of viability [6] -8.5% | viability decrease (inhibition) [7] 13.3% | viability decrease (inhibition) [8] -7.65%
0%: nuclear beta-catenin stimulation ([1]; stimulation, at 2 µM)

CCCCC/C(C=O)=C\c1ccccc1
4.5%: nuclear beta-catenin stimulation ([1]; stimulation, at 2 µM)
inactive: nuclear beta-catenin stimulation ([1]; at 10 µM) 0.8% | insulin secretion stimulation [2] 1% | viability decrease [3] -20.6% | tube area decrease [4] 30.3% | GLP1 secretion stimulation [5] 0.1% | inhibition of viability [6] 1.1% | viability decrease (inhibition) [7] 12.8% | viability decrease (inhibition) [8] -11.3%

CN[C@@H]1[C@@H](O)[C@@H](O[C@@H]2[C@H](O)[C@H](O[C@H]3OC(CN)=CC[C@H]3N)[C@@H](N)C[C@H]2N)OCC1(C)O (stereo partly drawn)
5.2%: nuclear beta-catenin stimulation ([1]; stimulation, at 2 µM)
inactive: nuclear beta-catenin stimulation ([1]; at 10 µM) 3.9% | insulin secretion stimulation [2] 0.6% | viability decrease [3] -9.1% | tube area decrease [4] 0.1% | GLP1 secretion stimulation [5] 2.9% | inhibition of viability [6] -0.03% | viability decrease (inhibition) [7] -9.1% | viability decrease (inhibition) [8] -8.2%

NCCNc1cccc2ccccc12
inactive: nuclear beta-catenin stimulation ([1]; at 10 µM) 1.9% | insulin secretion stimulation [2] 1.9% | viability decrease [3] -5.55% | tube area decrease [4] -35.7% | GLP1 secretion stimulation [5] 0.6% | inhibition of viability [6] 17.2% | viability decrease (inhibition) [8] 7.9%
active: viability decrease (inhibition) [7] 51.5%
1.1%: nuclear beta-catenin stimulation ([1]; stimulation, at 2 µM)

CCOC(CN1CCN(CC(C)C(=O)c2ccccc2)CC1)c1ccccc1 (stereo not drawn)
inactive: nuclear beta-catenin stimulation ([1]; at 10 µM) 2.2% | insulin secretion stimulation [2] 5% | viability decrease [3] -4.9% | tube area decrease [4] 14% | GLP1 secretion stimulation [5] -1.8% | inhibition of viability [6] 21.2% | viability decrease (inhibition) [7] 0.6% | viability decrease (inhibition) [8] -4.9%
-0.1%: nuclear beta-catenin stimulation ([1]; stimulation, at 2 µM)

Cc1ccc(CCn2c3c(c4cc(Cl)ccc42)CN(C)CC3)cn1
inactive: nuclear beta-catenin stimulation ([1]; at 10 µM) 0.2% | viability decrease [3] 40.3% | tube area decrease [4] 3.4% | GLP1 secretion stimulation [5] 1.7% | viability decrease (inhibition) [8] 11.5%
0.7%: nuclear beta-catenin stimulation ([1]; stimulation, at 2 µM)
active: insulin secretion stimulation [2] 42% | inhibition of viability [6] 62.1% | viability decrease (inhibition) [7] 81.6%
